MCF10A rereplic: A quantitative high throughput screen for small molecules that induce DNA re-replication in MCF 10a normal breast cells | MCF 10A DNA re-replication, Hoechst nuclear intensity, 48 h | Potency, µM (series often up to 46.1 µM), actives largely listed as activators | actives 2.9% (n = 350,000); further: nearly all actives have a fitted effect of over 50% in size
IL1B secr inh: qHTS for Inhibitors of Inflammasome Signaling: IL-1-beta AlphaLISA Primary Screen; actives 4.7% (n = 360,000); AID 743279, 2014; activity change, % at 57.5 µM; THP-1 LPS/ATP IL-1B secretion, AlphaLISA, 16 h; stronger effect = lower value; in the data active means activity change below about -50%; inconclusive means mostly about -30% to -49%
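Secreted IL-1B measured by AlphaLISA bead assay after 16 h compound exposure of THP-1 cells; compounds (final up to 57.5 uM) added 1 h before LPS (250 ng/mL) and ATP (1.25 mM) stimulation; lower signal means less secretion.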
KB-3-1 tox: qHTS assay for MDR1-selective chemotherapeutics: Primary screen using the parental adenocarcinoma cell KB-3-1; KB-3-1 viability, CellTiter-Glo ATP luminescence, 72 h; Potency, µM (doses to about 46.1 µM), hits mostly cytotoxic; actives 1.4% (n = 400,000); AID 1347075, 2019; further: nearly all actives have a fitted effect of over 60% in size
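Parental KB-3-1 viability, qHTS format: 72 h compound exposure, 37 °C; CellTiter-Glo; media-only wells and DMSO plates as controls; concentration-effect fits on corrected data.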
KB-V1 cytotox: qHTS assay for MDR1-selective chemotherapeutics: Primary screen using the drug-selected MDR subline cells KB-V1; KB-V1 MDR cells viability, CellTiter-Glo, 72 h; Potency, µM (titrated, usually from 46.1 µM), hits mostly cytotoxic; actives 3.4% (n = 400,000); further: nearly all actives have a fitted effect of over 60% in size
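Potencies derive from concentration-effect curves fitted to normalized luminescence (CellTiter-Glo) of KB-V1 cells treated for 72 h at 37 degrees C in phenol-red-free DMEM containing 10% FBS.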
SW480 rereplic: A quantitative high throughput screen for small molecules that induce DNA re-replication in SW480 colon adenocarcinoma cells. SW480 DNA re-replication, Hoechst DNA content imaging, 48 h. Potency, µM (doses to about 46.1 µM), actives largely listed as activators. actives 1.8% (n = 340,000); further: nearly all actives have a fitted effect of over 55% in size
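Quantitative HTS format with DMSO vehicle controls; 48 hr drug incubation at 37 C, then 40 min Hoechst staining and scanning imager measurement at 405 nm excitation.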
Large screens that a line does not name were inactive. Compounds with a hit are over-represented: about 9.9% of the library has one in this group of screens. Unless noted, the call rests on the fitted dose curve; in most records, active means well fitted curve in the direction sought with a large enough effect; inconclusive means small, poorly fitted or top-dose-only effect, or another doubt; inactive means no such curve, though single readings can be large; an effect the other way counts as inactive or inconclusive.

CCOc1ccc(CN(C)c2ccc(S(=O)(=O)N3CCN(C)CC3)cc2[N+](=O)[O-])cc1OC	MCF10A rereplic inconclusive, KB-3-1 tox 7.3µM, KB-V1 cytotox 2.3µM
O=C(Nc1ccc(-c2nc3ccccc3[nH]2)cc1)c1ccc2c(c1)OCCO2	KB-3-1 tox inconclusive (no result: MCF10A rereplic, IL1B secr inh, SW480 rereplic)
NC(=O)[C@H]1CC2(CC(c3cccc(NC(=O)COc4ccc(Cl)cc4)c3)=NO2)CN1C(=O)c1ccccc1C(=O)c1ccccc1 (stereo not given in full)	MCF10A rereplic inconclusive, IL1B secr inh inconclusive, KB-3-1 tox 21µM
COc1ccc(CNC(=O)c2cn(Cc3ccccc3F)c(=O)s2)cc1	KB-V1 cytotox inconclusive (no result: MCF10A rereplic, SW480 rereplic)
Cc1nnc(SCCCN2C(=O)c3ccccc3C2=O)o1	none
COc1ccc(CC2(CO)CCN(Cc3ccncc3)CC2)cc1	MCF10A rereplic inconclusive
CCc1nc2ccc(C(=O)NCCOc3ccc(OC)cc3)cn2c1N(CCC(C)C)CCN(C)C	IL1B secr inh -64 (no result: MCF10A rereplic, SW480 rereplic)
CCOC(=O)CC1(CC(=O)OCC)NC(=O)c2c(C)sc(C(=O)OCC)c2N1	none
Cc1ccc(NC(=S)Nc2ccc(OC(F)F)c(Cl)c2)cc1Cl	MCF10A rereplic inconclusive, IL1B secr inh -92, KB-3-1 tox 21µM, KB-V1 cytotox 21µM
O=C1C2CC=CCC2C(=O)N1c1ccc(NCCc2cccc(F)c2)c([N+](=O)[O-])c1 (stereo not given)	MCF10A rereplic inconclusive
O=C(CN1CCN(Cc2ccccc2)CC1)Nc1ccc2c(c1)CCC2	IL1B secr inh -86, KB-3-1 tox inconclusive, KB-V1 cytotox inconclusive
O=C(NCC(=O)N1CCCCCCC1)c1ccc(Cl)c(Cl)c1	none (no result: MCF10A rereplic, SW480 rereplic)
CCCCn1c(N)c(N(CC(C)C)C(=O)c2cnccn2)c(=O)[nH]c1=O	SW480 rereplic 18.4µM
CCCCCC(=O)N1CC2(CC(c3cccc(NC(=O)COc4ccc(Cl)cc4)c3)=NO2)C[C@@H]1C(N)=O (stereo not given in full)	MCF10A rereplic inconclusive, IL1B secr inh -67, KB-3-1 tox inconclusive
Cc1ccc2c(c1)[C@H]1[C@H](CO2)[C@H](c2ccccc2)[C@]2(C)C(=O)Nc3cc(F)ccc3C(=O)N12	MCF10A rereplic 5.8µM, IL1B secr inh inconclusive, KB-3-1 tox inconclusive, KB-V1 cytotox inconclusive, SW480 rereplic inconclusive
CCCOc1ccc(-c2nc(C#N)c(N3CCC(C(N)=O)CC3)o2)cc1	MCF10A rereplic inconclusive, IL1B secr inh inconclusive, KB-V1 cytotox 23.1µM
O=C(O)CCc1ccc(-c2ccccc2)n1NC(=O)c1cccs1	SW480 rereplic 23µM
CCS(=O)(=O)Nc1ccc(-c2nc3cccnc3s2)cc1	IL1B secr inh inconclusive
CCOC(=O)C(Cc1nc(OCc2ccccc2)cc(OCc2ccccc2)n1)=NO	MCF10A rereplic 20.6µM, KB-3-1 tox 20.6µM, KB-V1 cytotox 13µM
CCOc1ccccc1NC(=O)Cn1cc(C(=O)c2ccc(Cl)cc2)c(=O)c2ccc(C)nc21	none (no result: MCF10A rereplic, IL1B secr inh, SW480 rereplic)
CCCOc1ccc(N2CC(C(=O)Nc3ccc(N4CCOCC4)cc3)CC2=O)cc1 (stereo not given)	KB-V1 cytotox inconclusive
COC(=O)c1ccc(/C=N/NC(=S)NC(C)C)cc1	MCF10A rereplic inconclusive, SW480 rereplic 16µM
CC1CCN(C(=O)c2ccc(S(=O)(=O)Cc3cccc(F)c3)c([N+](=O)[O-])c2)CC1	IL1B secr inh -86, KB-V1 cytotox inconclusive, SW480 rereplic inconclusive
COc1ccc(C2CC(c3ccc(C(F)(F)F)cc3)=NN2c2ccc(S(N)(=O)=O)cc2)cc1 (stereo not given)	MCF10A rereplic inconclusive, KB-3-1 tox inconclusive, SW480 rereplic 0.517µM
Cn1c(=O)c2c(c3ccccc31)OC(=O)CC2c1ccc(C(F)(F)F)cc1 (stereo not given)	none (no result: MCF10A rereplic, IL1B secr inh, SW480 rereplic)
Cc1[nH]c2ccccc2c1/C=N/Nc1ccccc1[N+](=O)[O-]	IL1B secr inh inconclusive, KB-3-1 tox inconclusive, KB-V1 cytotox inconclusive
Cc1cccc(C)c1NC(=O)c1c(C)nn(-c2ccccc2)c1Cl	KB-V1 cytotox 15µM
Cn1c(=O)c2ccccc2n(CC(=O)N2CCCc3ccccc32)c1=O	none
COc1cccc(-n2c(CN3CCN(c4ccc(C)cc4)C(C)C3)nc3ccc([N+](=O)[O-])cc3c2=O)c1 (stereo not given)	KB-V1 cytotox 15µM
COc1ccc(C(=O)NCc2cccnc2)cc1OC	none
CCOC(=O)c1ccc(S(=O)(=O)NCC(c2ccc(N(C)C)cc2)c2c[nH]c3ccccc23)cc1 (stereo not given)	KB-V1 cytotox inconclusive
CN(C)c1ccc2nc3ccc(=[N+](C)C)cc-3sc2c1	IL1B secr inh inconclusive, KB-3-1 tox inconclusive, KB-V1 cytotox inconclusive, SW480 rereplic inconclusive
COc1ccc(NC(=O)CN(C)CC(=O)NC2CCCCC2C)cc1 (stereo not given)	KB-V1 cytotox 18µM
Cc1cccc(NC(=O)c2c(NC(=O)c3ccco3)sc3c2CCC(C(C)(C)C)C3)c1 (stereo not given)	none (no result: MCF10A rereplic, IL1B secr inh, SW480 rereplic)
Cc1ccc(-n2c(N)c(C(=O)Nc3ccccc3F)sc2=S)cc1C	IL1B secr inh -54
C=Cc1cnc([N+](=O)[O-])n1C	KB-3-1 tox inconclusive (no result: MCF10A rereplic, SW480 rereplic)
CC1CCc2[nH]c3ccc(C(=O)N(C)CC(=O)Nc4ccccc4Br)cc3c2C1 (stereo not given)	MCF10A rereplic inconclusive, IL1B secr inh -74
OCCC1CN(CCCc2ccccc2)CCN1CCc1ccccc1 (stereo not given)	MCF10A rereplic 20.6µM
Cc1ccc(CC(=O)NC2CCSC2=O)cc1 (stereo not given)	none
Fc1ccc(-n2ncc3c(NCCCc4ccccc4)ncnc32)cc1	none (no result: MCF10A rereplic, IL1B secr inh, SW480 rereplic)
COc1ccc(-c2nnc(NC(=O)c3ccc(S(=O)(=O)N4CCCc5ccccc54)cc3)o2)cc1	KB-3-1 tox inconclusive, KB-V1 cytotox inconclusive, SW480 rereplic inconclusive
Cc1[nH]c2ccccc2c1SCC(=O)N1CCCCC1	MCF10A rereplic 5.8µM
O=[N+]([O-])C1C(c2ccccc2)=NOC1c1ccccc1O (stereo not given)	none
O=S(=O)(CCOc1ccccc1)c1nc2ccccc2[nH]1	MCF10A rereplic 5.8µM, KB-3-1 tox inconclusive
CCOC(=S)SCC(=O)N1CCc2cc(OC)ccc2C1C1C(=O)CCCC1=O (stereo not given)	MCF10A rereplic inconclusive, KB-3-1 tox inconclusive, KB-V1 cytotox inconclusive, SW480 rereplic 10µM
O=C(Cc1nc2ccccc2[nH]1)N/N=C/c1ccccc1	MCF10A rereplic 12µM, SW480 rereplic 21µM
O=C(/C=C/c1ccco1)Nc1ccc(-c2nc3ccccc3[nH]2)cc1	MCF10A rereplic 2.6µM, KB-3-1 tox inconclusive, SW480 rereplic inconclusive
Cc1scc(C(=O)N/N=C/c2ccc(OC(C)C)cc2)c1C	IL1B secr inh -70
C=CCOc1ccc(/C=N\NC(N)=S)cc1	MCF10A rereplic inconclusive, KB-V1 cytotox inconclusive
COCCNC(=O)C1(C)CCCN(Cc2cn(C)c3ccccc23)C1 (stereo not given)	none (no result: MCF10A rereplic, SW480 rereplic)
O=C(CN1CCN(S(=O)(=O)c2ccc(Br)cc2)CC1)N/N=C/c1cccnc1	none (no result: SW480 rereplic)

Screens (PubChem)
